In PubChem BioAssay (Tox21):
Calls of active or inactive are those of the source. Calls follow the shape of the dose curve; as a rule, active = well fitted curve in the direction sought with a large enough effect in the repeat runs; inconclusive = weak or mixed curves; inactive = flat fitted curve, though single readings scatter.

assay: qHTS assay to test for compound auto fluorescence at 535 nm (green) in HepG2 cells (AID 720675); settings: green autofluorescence 485/535 nm, 1 h; series mostly up to 91.3 µM; fluorescence, % of fluorescein control: at the top concentration
Text: National Center for Advancing Translational Sciences [NCATS]
NIH Chemical Genomics Center [NCGC]
U.S. Environmental Protection Agency [EPA]
National Institutes of Environmental Health Sciences [NIEHS]
National Toxicology Program [NTP]
U.S. Food and Drug Administration [FDA]
Compound auto fluorescence often interferes with screening of the compound library against various biological targets and signaling pathways. Some of these compounds may have fluorophoric properties. Such properties may interfere with the assay outputs resulting in false positives and/or negatives. To decrease such complications and ensure the compound activities are relevant in terms of biological response, the Tox21 10K compound library was screened for auto fluorescence.
From the fluorophores used as reporter signals in our screening assays, the auto fluorescence equivalencies of compounds against three fluorophores have been evaluated: Triamterene, Fluorescein and Rose Bengal sodium for blue, green and red fluorescence, respectively. The fluorescence intensities were measured using Excitation/Emission wavelengths at 405/460nm, 485/535nm and 540/590nm for blue, green and red labels, respectively. This assay includes the green fluorescence data.
Tox21 Assay Protocol Summary:
2,000 HepG2 cells in 5 uL of culture medium (MEM containing 10% FBS) per well were dispensed into black wall/clear bottom 1536-well plates using a Multidrop Combi Dispenser (ThermoFisher Scientific, Waltham, MA). The assay plates were incubated overnight at 37 C to allow cell attachment to the well bottom, followed by the transfer of 23 nL compound or DMSO vehicle by a pintool work station (Kalypsys , San Diego, CA). After the assay plates were incubated for 1 hr at 37 C and 5% CO2, fluorescence intensities in the assay plates were measured by an Envision (PerkinElmer, Shelton, CT) plate reader using three labels for measuring blue, green and red fluorescence at […] 460, 535 and 590 nm respectively.
% is scaled to controls: 0 for no effect and ±100 for the full control effect.

Compound	fluorescence, % of fluorescein control	outcome
CCn1cc(C(=O)O)c(=O)c2cc(F)c(N3CCN(C)CC3)cc21	0.0231% [at 46 µM] (inactive)	
Cc1ccccc1Br	-0.0072% (inactive)	
CCCc1ccc(N)cc1	-0.0094% (inactive)	
CC(C)(C)OC(=O)N1C[C@@H](F)C[C@H]1C(=O)O	-0.0124% [at 95.7 µM] (inactive)	
OC/C=C/c1ccccc1		inactive
C=C(C)C(=O)NCCCN(C)C	0.0642% (inactive)	
CCc1cc(S(=O)(=O)O)c2cc(C(C)C)cccc1-2	-0.11% [at 46 µM] (inactive)	
CC1=CC(=O)CCC1	0.0076% (inactive)	
CO		inactive
O=C(O)CCNC(=O)c1ccc(N=Nc2ccc(O)c(C(=O)O)c2)cc1	-0.0891% [at 46 µM] (inactive)	
C=C(C)[C@H]1CC=C(C)CC1	0.103% (inactive)	
c1cc(CN2CCCCC2)cc(OCCCNc2nc3ccccc3s2)c1	0.0961% [at 46 µM] (inactive)	
COC(=O)C1=C(C)NC(C)=C(C(=O)OCC(C)=O)C1c1ccccc1[N+](=O)[O-] (stereo not given)	-0.119% [at 46 µM] (inactive)	
Oc1ccc2c(c1)OC[C@@H](N1CCC(O)(c3ccc(F)cc3)CC1)[C@H]2O	0.164% [at 46 µM] (inactive)	
COCc1ccc(COC)cc1	0.0345% (inactive)	
O=S(=O)(c1cccc2cnccc12)N1CCCNCC1	0.0016% [at 46 µM] (inactive)	
CCC(=O)Nc1cccc(N)c1	0.0455% (inactive)	
O=Cc1ccccc1[N+](=O)[O-]	-0.114% (inactive)	
CCO[Si](C)(OCC)OCC	-0.192% (inactive)	
CNc1ncnc2nc[nH]c12	-0.0211% [at 95.7 µM] (inactive)	

Compound	fluorescence, % of fluorescein control	outcome
CCC(C(=O)NC(N)=O)c1ccccc1 (stereo not given)		inactive
NC(=O)CCCCC1CCSS1 (stereo not given)	0.226% [at 46 µM] (inactive)	
O=[N+]([O-])c1ccc(CCO)cc1	-0.0063% (inactive)	
O=[N+]([O-])c1ccc(Oc2ccc([N+](=O)[O-])cc2)cc1	0.0546% [at 95.7 µM] (inactive)	
CC(C)CCCC(C)CCCC(C)CCCCC(C)CCCC(C)CCCC(C)C (stereo not given)	0.0111% [at 46 µM] (inactive)	
O=C1C(CCS(=O)c2ccccc2)C(=O)N(c2ccccc2)N1c1ccccc1 (stereo not given)	-0.114% [at 18.6 µM] (inactive)	
FC(F)(F)C(F)(F)C(F)(F)C(F)(F)C(F)(F)C(F)(F)C(F)(F)C(F)(F)C(F)(F)C(F)(F)F	-0.0906% [at 9.17 µM] (inactive)	
N#CC1(O)CCCCC1	0.0763% (inactive)	
CC1=CCC2C(C1)C2(C)C (stereo not given)	0.0409% (inactive)	
CC(C)CCCCCCN	0.187% (inactive)	
C[C@H](O)C(=O)Nc1c(I)c(C(=O)NC(CO)CO)c(I)c(C(=O)NC(CO)CO)c1I	0.0325% [at 18.6 µM] (inactive)	
CCCCC1CCCCC(=O)O1 (stereo not given)	0.0691% (inactive)	
CCCC(C)C(=O)O (stereo not given)	0.0116% (inactive)	
COCCOC(=O)CC#N	-0.0142% (inactive)	
CCN1CCCC1CNC(=O)c1cc(S(N)(=O)=O)ccc1OC (stereo not given)	0.0286% (inactive)	
CC(=O)CCc1ccc(O)cc1	-0.0576% (inactive)	
CCOC(=O)[C@H](CCc1ccccc1)N[C@@H](C)C(=O)N1CCC[C@H]1C(=O)O	0.0393% [at 46 µM] (inactive)	
CCCc1ccccc1O	-0.0323% (inactive)	
COc1nc(C)nc(N)n1	0.0087% (inactive)	
COC(=O)CCCC(=O)O	-0.081% (inactive)	
